Results published in the supplement of paper PMC10849652.
About 7,900 targets were measured; listed, in parts, are those with a hit and a random draw of the rest. About 0.6% of all pairs of compound and target were hits. A number with no mark means an inactive call.

What was measured:
Assay in all cases: log2 fold change, soluble protein after heating vs DMSO (PISA); higher = thermal stabilisation; K562 cells, 10 uM, 30 min; active = over 0.2 and 3.5 SD of the protein, either way, in both replicates (recomputed)
[1] = compound: COC1=CC=C(C=C1)CN2C=CC3=C2C=C(C=C3)C(=O)NO
How it was run: (§1)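 K562 cells at 2×10^6 cells/mL were exposed to 10 μM compound for 30 min, then aliquots were heated for 3 min across 48°C-58°C, pooled, and extracted in PBS containing 0.5% NP-40 at 4°C. The supernatant after 21,000xg for 90 min was taken as soluble protein and measured by TMTpro 16plex LC-MS/MS with channel sums equalised. Thermal stability is reported relative to control samples, with values from duplicates. Fold changes are given on a log2 scale.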

filanesib = compound: CON(C)C(=O)N1N=C(c2cc(F)ccc2F)S[C@@]1(CCCN)c1ccccc1 [filanesib]
How it was run: as §1

zotarolimus = compound: CO[C@H]1C[C@@H]2CC[C@@H](C)[C@@](O)(O2)C(=O)C(=O)N2CCCC[C@H]2C(=O)O[C@H]([C@H](C)C[C@@H]2CC[C@H](n3cnnn3)[C@H](OC)C2)CC(=O)[C@H](C)/C=C(\C)[C@@H](O)[C@@H](OC)C(=O)[C@H](C)C[C@H](C)/C=C/C=C/C=C/1C [zotarolimus]
How it was run: as §1

idasanutlin = compound: COc1cc(C(=O)O)ccc1NC(=O)[C@@H]1N[C@@H](CC(C)(C)C)[C@](C#N)(c2ccc(Cl)cc2F)[C@H]1c1cccc(Cl)c1F [idasanutlin]
How it was run: as §1

alisertib = compound: COc1cc(Nc2ncc3c(n2)-c2ccc(Cl)cc2C(c2c(F)cccc2OC)=NC3)ccc1C(=O)O [alisertib]
How it was run: as §1

[2] = compound: COc1cc2nc(-c3cc(F)ccc3O)nc(N[C@@H]3CNC[C@H]3C(C)(C)O)c2cc1OC
How it was run: as §1

gefitinib = compound: COc1cc2ncnc(Nc3ccc(F)c(Cl)c3)c2cc1OCCCN1CCOCC1 [gefitinib]
How it was run: as §1

[3] = compound: COc1cccc2cc(-c3nc([C@H]4CC[C@H](C(=O)O)CC4)n4ncnc(N)c34)[nH]c12
How it was run: as §1

lapatinib = compound: CS(=O)(=O)CCNCc1ccc(-c2ccc3ncnc(Nc4ccc(OCc5cccc(F)c5)c(Cl)c4)c3c2)o1 [lapatinib]
How it was run: as §1

pictilisib = compound: CS(=O)(=O)N1CCN(Cc2cc3nc(-c4cccc5[nH]ncc45)nc(N4CCOCC4)c3s2)CC1 [pictilisib]
How it was run: as §1

[4] = compound: CS(=O)(=O)c1ccc(-c2cnc(N)c(C(=O)Nc3ccccc3)n2)cc1
How it was run: as §1

crizotinib = compound: C[C@@H](Oc1cc(-c2cnn(C3CCNCC3)c2)cnc1N)c1c(Cl)ccc(F)c1Cl [crizotinib]
How it was run: as §1

[5] = compound: C[C@@H]1COCCN1C2=NC(=NC(=C2)C3(CC3)S(=O)(=O)C)C4=C5C=CNC5=CC=C4
How it was run: as §1

[6] = compound: C[C@H](C1=CC=C(C=C1)C(=O)NC2=C3C=CNC3=NC=C2)N
How it was run: as §1

duvelisib = compound: C[C@H](Nc1ncnc2nc[nH]c12)c1cc2cccc(Cl)c2c(=O)n1-c1ccccc1 [duvelisib]
How it was run: as §1

gandotinib = compound: Cc1cc(Nc2cc(CN3CCOCC3)c3nc(C)c(Cc4ccc(Cl)cc4F)n3n2)n[nH]1 [gandotinib]
How it was run: as §1

tozasertib = compound: Cc1cc(Nc2cc(N3CCN(C)CC3)nc(Sc3ccc(NC(=O)C4CC4)cc3)n2)n[nH]1 [tozasertib]
How it was run: as §1

[7] = compound: Cc1cc(SCc2sc(-c3ccc(C(F)(F)F)cc3)nc2C)ccc1OCC(=O)O
How it was run: as §1

doramapimod = compound: Cc1ccc(-n2nc(C(C)(C)C)cc2NC(=O)Nc2ccc(OCCN3CCOCC3)c3ccccc23)cc1 [doramapimod]
How it was run: as §1

ispinesib = compound: Cc1ccc(C(=O)N(CCCN)[C@@H](c2nc3cc(Cl)ccc3c(=O)n2Cc2ccccc2)C(C)C)cc1 [ispinesib]
How it was run: as §1

Chain of UniProt Q9Y2X0 (Q9Y2X0 whole entry, looked up): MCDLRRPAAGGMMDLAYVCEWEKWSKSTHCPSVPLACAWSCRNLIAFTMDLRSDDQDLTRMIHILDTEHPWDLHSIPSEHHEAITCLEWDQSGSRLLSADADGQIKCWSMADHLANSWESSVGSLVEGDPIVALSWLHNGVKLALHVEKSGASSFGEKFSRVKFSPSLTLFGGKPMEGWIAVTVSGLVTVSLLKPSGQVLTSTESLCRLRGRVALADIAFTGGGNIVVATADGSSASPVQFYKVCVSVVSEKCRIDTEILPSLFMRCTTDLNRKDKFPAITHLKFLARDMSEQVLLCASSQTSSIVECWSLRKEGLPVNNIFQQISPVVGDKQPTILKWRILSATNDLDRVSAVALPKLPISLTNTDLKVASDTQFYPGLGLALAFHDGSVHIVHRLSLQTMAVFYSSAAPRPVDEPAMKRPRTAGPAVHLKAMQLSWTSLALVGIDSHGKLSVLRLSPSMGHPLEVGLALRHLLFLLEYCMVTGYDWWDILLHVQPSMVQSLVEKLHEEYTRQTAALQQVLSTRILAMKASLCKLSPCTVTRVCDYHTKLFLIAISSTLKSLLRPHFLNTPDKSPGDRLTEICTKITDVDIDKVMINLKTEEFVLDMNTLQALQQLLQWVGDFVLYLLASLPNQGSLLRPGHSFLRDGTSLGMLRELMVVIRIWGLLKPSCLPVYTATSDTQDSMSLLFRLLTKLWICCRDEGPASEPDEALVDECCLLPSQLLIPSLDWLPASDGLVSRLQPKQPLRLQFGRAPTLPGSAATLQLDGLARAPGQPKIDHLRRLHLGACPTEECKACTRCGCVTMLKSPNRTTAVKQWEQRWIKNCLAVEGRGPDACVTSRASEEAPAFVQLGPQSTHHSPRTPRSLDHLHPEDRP
Chain of UniProt Q6P1A2 (Q6P1A2 whole entry, looked up): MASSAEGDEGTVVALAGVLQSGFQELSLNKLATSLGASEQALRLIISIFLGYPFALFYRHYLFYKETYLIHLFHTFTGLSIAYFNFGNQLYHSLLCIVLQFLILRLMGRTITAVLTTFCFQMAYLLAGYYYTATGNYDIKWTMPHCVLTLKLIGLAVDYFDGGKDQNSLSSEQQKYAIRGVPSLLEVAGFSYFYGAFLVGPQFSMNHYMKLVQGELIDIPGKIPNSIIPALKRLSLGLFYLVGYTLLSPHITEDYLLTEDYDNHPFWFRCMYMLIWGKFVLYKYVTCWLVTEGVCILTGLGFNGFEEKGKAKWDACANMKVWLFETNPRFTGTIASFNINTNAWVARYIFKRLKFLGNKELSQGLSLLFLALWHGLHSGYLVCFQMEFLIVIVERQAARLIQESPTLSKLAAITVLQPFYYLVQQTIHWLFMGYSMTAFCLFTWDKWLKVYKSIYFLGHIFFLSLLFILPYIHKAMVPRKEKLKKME
Chain of UniProt Q9Y4K4 (Q9Y4K4 whole entry, looked up): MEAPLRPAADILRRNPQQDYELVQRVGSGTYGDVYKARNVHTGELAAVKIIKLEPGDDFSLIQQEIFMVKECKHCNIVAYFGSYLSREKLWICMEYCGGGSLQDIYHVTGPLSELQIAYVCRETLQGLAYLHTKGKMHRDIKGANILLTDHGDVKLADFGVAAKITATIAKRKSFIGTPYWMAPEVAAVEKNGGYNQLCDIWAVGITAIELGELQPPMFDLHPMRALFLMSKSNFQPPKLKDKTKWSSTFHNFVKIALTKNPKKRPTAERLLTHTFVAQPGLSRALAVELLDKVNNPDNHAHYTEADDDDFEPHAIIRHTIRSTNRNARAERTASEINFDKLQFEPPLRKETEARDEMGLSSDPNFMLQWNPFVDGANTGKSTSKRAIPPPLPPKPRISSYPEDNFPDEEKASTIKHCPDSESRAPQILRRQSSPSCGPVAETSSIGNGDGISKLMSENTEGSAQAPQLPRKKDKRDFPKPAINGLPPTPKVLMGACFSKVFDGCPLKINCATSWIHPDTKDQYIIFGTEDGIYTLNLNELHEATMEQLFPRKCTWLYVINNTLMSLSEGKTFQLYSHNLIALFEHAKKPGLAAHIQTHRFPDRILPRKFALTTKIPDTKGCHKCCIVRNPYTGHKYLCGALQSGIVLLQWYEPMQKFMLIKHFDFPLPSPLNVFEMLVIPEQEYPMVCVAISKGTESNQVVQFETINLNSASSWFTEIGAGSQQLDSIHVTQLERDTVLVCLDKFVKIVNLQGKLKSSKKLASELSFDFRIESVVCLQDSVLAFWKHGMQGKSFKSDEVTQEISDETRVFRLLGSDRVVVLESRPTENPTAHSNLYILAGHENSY
Chain of UniProt Q14681 (Q14681 whole entry, looked up): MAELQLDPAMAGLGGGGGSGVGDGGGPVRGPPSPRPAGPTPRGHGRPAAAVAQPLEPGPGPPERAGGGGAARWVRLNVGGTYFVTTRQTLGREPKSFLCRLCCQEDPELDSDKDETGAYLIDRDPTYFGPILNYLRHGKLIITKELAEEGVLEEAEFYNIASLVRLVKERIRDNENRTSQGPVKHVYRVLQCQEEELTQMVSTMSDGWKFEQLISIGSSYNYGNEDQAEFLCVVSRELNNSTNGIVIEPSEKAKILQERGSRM
Chain of UniProt Q16891 (Q16891 whole entry, looked up): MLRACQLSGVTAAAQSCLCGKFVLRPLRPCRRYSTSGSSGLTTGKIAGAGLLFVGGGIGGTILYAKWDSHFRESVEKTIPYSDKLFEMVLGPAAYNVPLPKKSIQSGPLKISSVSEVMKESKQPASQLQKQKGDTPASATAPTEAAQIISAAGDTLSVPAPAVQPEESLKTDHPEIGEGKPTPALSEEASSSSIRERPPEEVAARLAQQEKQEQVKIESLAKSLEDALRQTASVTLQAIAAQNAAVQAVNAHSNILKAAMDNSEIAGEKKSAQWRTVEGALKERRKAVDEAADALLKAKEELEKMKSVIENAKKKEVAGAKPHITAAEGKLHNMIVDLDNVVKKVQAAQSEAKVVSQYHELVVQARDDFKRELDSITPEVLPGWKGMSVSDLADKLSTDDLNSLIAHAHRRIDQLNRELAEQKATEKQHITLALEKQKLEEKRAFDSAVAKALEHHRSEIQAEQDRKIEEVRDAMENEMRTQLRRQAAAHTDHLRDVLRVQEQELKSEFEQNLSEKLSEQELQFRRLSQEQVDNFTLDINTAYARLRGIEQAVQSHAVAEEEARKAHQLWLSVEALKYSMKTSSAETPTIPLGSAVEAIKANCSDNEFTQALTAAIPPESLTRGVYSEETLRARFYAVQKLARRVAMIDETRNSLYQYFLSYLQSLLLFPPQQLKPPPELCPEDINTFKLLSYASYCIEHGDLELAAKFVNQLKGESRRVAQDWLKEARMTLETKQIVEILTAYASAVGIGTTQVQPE
Chain of UniProt P49441 (P49441 whole entry, looked up): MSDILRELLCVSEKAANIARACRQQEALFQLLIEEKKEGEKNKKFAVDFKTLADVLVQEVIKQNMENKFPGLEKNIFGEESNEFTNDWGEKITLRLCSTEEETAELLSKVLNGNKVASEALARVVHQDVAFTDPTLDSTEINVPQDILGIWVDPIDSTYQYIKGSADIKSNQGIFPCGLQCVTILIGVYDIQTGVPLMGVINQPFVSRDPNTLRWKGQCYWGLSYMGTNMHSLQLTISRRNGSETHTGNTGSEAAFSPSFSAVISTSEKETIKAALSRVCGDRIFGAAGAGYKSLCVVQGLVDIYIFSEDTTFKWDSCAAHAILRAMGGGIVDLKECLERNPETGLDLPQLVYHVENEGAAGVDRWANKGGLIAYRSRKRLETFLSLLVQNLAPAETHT
Chain of UniProt Q9NVC6 (Q9NVC6 whole entry, looked up): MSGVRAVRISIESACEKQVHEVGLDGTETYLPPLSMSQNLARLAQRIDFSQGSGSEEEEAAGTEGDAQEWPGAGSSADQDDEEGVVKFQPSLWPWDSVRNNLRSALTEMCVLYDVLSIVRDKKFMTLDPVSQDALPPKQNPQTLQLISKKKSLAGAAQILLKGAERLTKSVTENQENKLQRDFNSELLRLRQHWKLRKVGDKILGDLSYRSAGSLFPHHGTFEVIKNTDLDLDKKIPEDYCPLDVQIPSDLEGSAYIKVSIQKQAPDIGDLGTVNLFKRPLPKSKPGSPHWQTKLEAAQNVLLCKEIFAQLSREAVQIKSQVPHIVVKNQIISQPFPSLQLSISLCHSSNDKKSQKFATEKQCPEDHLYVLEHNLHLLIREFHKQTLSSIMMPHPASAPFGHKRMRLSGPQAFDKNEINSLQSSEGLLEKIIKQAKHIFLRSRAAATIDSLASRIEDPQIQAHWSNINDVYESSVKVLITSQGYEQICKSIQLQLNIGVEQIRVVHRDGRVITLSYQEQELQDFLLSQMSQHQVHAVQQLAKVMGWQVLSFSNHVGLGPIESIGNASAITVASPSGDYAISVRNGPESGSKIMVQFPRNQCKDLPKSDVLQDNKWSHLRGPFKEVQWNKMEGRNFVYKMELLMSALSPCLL
Chain of UniProt Q9NQG6 (Q9NQG6 whole entry, looked up): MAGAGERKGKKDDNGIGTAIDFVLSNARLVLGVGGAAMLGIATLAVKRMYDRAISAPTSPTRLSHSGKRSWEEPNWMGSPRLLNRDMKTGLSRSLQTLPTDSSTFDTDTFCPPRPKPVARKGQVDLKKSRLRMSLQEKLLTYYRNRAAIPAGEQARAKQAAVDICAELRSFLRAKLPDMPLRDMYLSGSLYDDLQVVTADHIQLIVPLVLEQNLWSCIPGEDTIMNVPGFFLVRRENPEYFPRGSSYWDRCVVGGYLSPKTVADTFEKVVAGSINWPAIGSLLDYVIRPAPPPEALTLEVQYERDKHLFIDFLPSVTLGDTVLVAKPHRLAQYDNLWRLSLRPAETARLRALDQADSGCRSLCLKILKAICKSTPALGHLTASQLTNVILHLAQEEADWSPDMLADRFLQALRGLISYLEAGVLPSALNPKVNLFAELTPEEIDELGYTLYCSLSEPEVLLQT
Chain of UniProt P22692 (P22692 whole entry, looked up): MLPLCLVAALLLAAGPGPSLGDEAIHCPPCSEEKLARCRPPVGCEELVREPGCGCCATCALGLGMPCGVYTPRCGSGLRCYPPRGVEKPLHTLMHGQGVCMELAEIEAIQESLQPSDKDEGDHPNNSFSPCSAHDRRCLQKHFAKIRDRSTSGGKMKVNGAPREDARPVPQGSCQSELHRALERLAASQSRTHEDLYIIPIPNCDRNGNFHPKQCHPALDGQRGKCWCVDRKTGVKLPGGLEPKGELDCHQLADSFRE

Target | log2 fold change [1] | log2 fold change (filanesib) | log2 fold change (zotarolimus) | log2 fold change (idasanutlin) | log2 fold change (alisertib) | log2 fold change [2] | log2 fold change (gefitinib) | log2 fold change [3] | log2 fold change (lapatinib) | log2 fold change (pictilisib) | log2 fold change [4] | log2 fold change (crizotinib) | log2 fold change [5] | log2 fold change [6] | log2 fold change (duvelisib) | log2 fold change (gandotinib) | log2 fold change (tozasertib) | log2 fold change [7] | log2 fold change (doramapimod) | log2 fold change (ispinesib)
IMMT isoform 4 (UniProt Q16891) | -0.008 | -0.122 | -0.007 | -0.082 | -0.049 | -0.146 | -0.005 | 0.013 | -0.047 | 0.005 | 0.017 | -0.102 | 0.084 | -0.012 | 0.019 | -0.093 | 0.002 | 0 | -0.014 | -0.202
INPP1 (UniProt P49441) | -0.086 | -0.019 | 0.048 | -0.123 | -0.056 | 0.101 | -0.031 | 0.03 | -0.049 | -0.116 | 0.041 | -0.016 | -0.012 | -0.028 | 0.011 | -0.084 | 0.018 | -0.043 | -0.018 | 0.052
LMNA (UniProt P02545) | -0.093 | 0.088 | 0.018 | 0.093 | 0.096 | -0.112 | -0.014 | 0 | 0.028 | 0.008 | -0.054 | 0.064 | 0.102 | -0.231 (active) | -0.013 | -0.098 | 0.069 | -0.035 | 0.018 | 0.214 (active)
MED16 (UniProt Q9Y2X0) | -0.032 | 0.062 | -0.029 | 0.144 | -0.024 | -0.063 | 0.016 | 0.005 | 0.064 | 0.011 | -0.04 | -0.072 | -0.071 | 0.06 | -0.053 | -0.098 | -0.096 | 0.063 | 0.08 | -0.097
KCTD2 (UniProt Q14681) | 0.068 | 0.154 | -0.148 | 0.116 | -0.012 | 0.402 | 0.025 | 0.154 | -0.413 | 0.426 | 0.178 | 0.02 | -0.047 | 0.511 | 0.211 | 0.355 | -0.116 | -0.281 | 0.089 | 0.026
IGFBP4 (UniProt P22692) | -0.075 | 0.012 | -0.31 | 0.392 (active) | 0.009 | -0.024 | -0.107 | 0.179 | -0.036 | -0.022 | -0.066 | 0.064 | 0.022 | -0.114 | 0.02 | -0.229 | -0.021 | -0.007 | 0 | -0.233
MED17 (UniProt Q9NVC6) | 0.004 | 0.019 | -0.052 | 0.166 | -0.08 | 0.044 | 0.016 | -0.018 | -0.063 | 0.089 | -0.02 | -0.004 | 0.028 | 0.119 | -0.067 | 0.007 | -0.042 | 0.109 | 0.022 | -0.049
ILF3 isoform 7 (UniProt Q12906) | 0.022 | 0.213 | -0.047 | 0.095 | -0.061 | 0.174 | -0.022 | -0.06 | 0 | 0.018 | -0.159 | -0.074 | -0.181 | 0.286 | -0.092 | 0.1 | 0.039 | -0.001 | 0.118 | 0.034
IPO11 isoform 2 (UniProt Q9UI26) | 0.036 | -0.045 | 0.002 | -0.087 | -0.023 | -0.006 | -0.049 | 0.04 | 0.005 | 0.028 | 0.037 | 0 | -0.015 | -0.082 | 0.041 | -0.076 | 0.025 | 0.007 | -0.028 | 0.051
MIEF1 (UniProt Q9NQG6) | 0.053 | -0.18 | 0.006 | -0.066 | -0.033 | -0.382 (active) | 0.051 | 0.001 | 0.004 | -0.027 | 0.088 | -0.31 (active) | -0.005 | -0.046 | 0.096 | 0.095 | -0.038 | 0.065 | 0.007 | -0.489 (active)
LPCAT3 (UniProt Q6P1A2) | -0.067 | -0.352 (active) | -0.065 | -0.086 | -0.055 | -0.117 | -0.024 | -0.017 | 0.172 | -0.011 | 0.091 | -0.121 | 0.171 | 0.006 | -0.035 | -0.167 | -0.027 | 0.027 | -0.042 | -0.696 (active)
MAP4K5 (UniProt Q9Y4K4) | 0.01 | -0.083 | 0.021 | 0.067 | 0.134 | 0.224 | -0.011 | 0.011 | 0.15 | 0.012 | 0.019 | – | 0.072 | 0.24 | – | -0.067 | -0.088 | – | -0.064 | -0.045
LUC7L (UniProt Q9NQ29) | -0.094 | 0.178 | -0.013 | 0.052 | -0.07 | 0.024 | -0.104 | 0.017 | 0.007 | 0.092 | -0.009 | -0.028 | -0.033 | -0.001 | -0.042 | 0.199 | 0.06 | 0.033 | 0.029 | -0.007
MAPK14 (UniProt Q16539) | 0.024 | -0.055 | 0.059 | -0.361 | -0.014 | 0.014 | 0.796 (active) | 0.303 | -0.002 | -0.05 | 0.023 | -0.062 | – | 0.018 | -0.129 | -0.099 | -0.066 | 0.015 | – | -0.069
LDLR (UniProt P01130) | -0.012 | 0.005 | -0.07 | 0.009 | 0.073 | -0.017 | 0.095 | 0.008 | 0.042 | 0.078 | -0.005 | -0.363 (active) | -0.05 | -0.045 | -0.05 | -0.038 | -0.088 | -0.094 | -0.017 | -0.052
MAPK12 (UniProt P53778) | 0.066 | -0.062 | 0.026 | -0.072 | -0.115 | 0.084 | -0.269 | 0.093 | -0.056 | 0.062 | -0.005 | – | 0.105 | -0.106 | -0.005 | 0.037 | 0.099 | 0.01 | – | -0.036
